Laboratory results: ChEMBL document CHEMBL3988442, “University of Dundee, Small-Polar-MMV Screening Library” (2021)
Hit rate of the full screen: of about 38,000 compounds, about 1,200 (3.2%) showed an effect of 50% or more. The median lay at about -58%. This excerpt belongs to a sample that is enriched for strong results.

tested on: Plasmodium falciparum; test: Calibr Malaria Delayed Death Assay SOP; assay type: functional, organism-based; set-up: scale not given: in the data most compounds retested in dose-response had high values; conditions: concentration 4.99e-06 (unit not given; other assays of the set use mol/L)

SMILES | Percent Effect [%]
CCC[C@@H]1CN(C(=O)c2ccccc2C(C)=O)C[C@H]1N(C)C | -122.5
COc1ccc(C(C)NCc2ccnn2C)cc1Cn1cccn1 (stereo not drawn) | -53.25
Cc1cc(C[C@@H]2COC[C@@H]2NC(=O)Cn2c(=O)oc3ccccc32)on1 | -110.9
CC1CN(C(=O)NCCNc2cnccn2)CCO1 (stereo not drawn) | -97.79
COc1c(C(N)=O)cn(C)c1-c1nc2cc(NC(C)=O)ccc2n1C | -29.86
Cc1cc(N2CCC(O)(CN(C)C)C2)c2cc3c(cc2n1)OCO3 (stereo not drawn) | 89.44
CC(=O)N1CCC(=O)N(C2CCCC2)Cc2ccccc21 | -73.21
Cc1cnn(CCNCC(O)c2ccc(C(F)(F)F)cc2)c1 (stereo not drawn) | 71.82
O=C(O)C(F)(F)F.O=C(O)C(F)(F)F.c1nc(CNC2CCOCC2)c2n1CCCN(CC1CC1)C2 | -115.6
O=C(Nc1nc2c(s1)CN(S(=O)(=O)C1CC1)CC2)c1ccsc1 | -79.83
O=C1CC(N2CCN(c3ccc(F)cc3)CC2)C(=O)N1Cc1cccs1 (stereo not drawn) | -39.99
CN1CCC(CNC(=O)c2cccc(CN3CCCCCC3)c2)C1 (stereo not drawn) | -131.1
CC(c1cccc(O)c1)N(C)S(N)(=O)=O (stereo not drawn) | -84.23
CCCn1ncc(C(=O)N2CCN(C3CCCC3)CC2)c1C | -11.79
O=C(CSc1ccccn1)N1CCC(OCc2cccnc2)CC1 | -154
COc1ccc(CN2CC(=O)N(c3ccc(C)cc3)CC2C)cc1O (stereo not drawn) | -98.66
CNC(=O)CCc1cc(C2CCNCC2)nc(C)n1.Cl.Cl | -15.84
Cc1ccc(-c2nc(CNS(=O)(=O)N(C)C)[nH]c2-c2ccccn2)cc1 | -8.879
CCc1c(C)sc2ncnc(N3CC[C@@H](N4CCOCC4)[C@H](O)C3)c12 | -5.608
COc1cc(I)c(Cl)cc1C(=O)N(C)CC(=O)NC(C)(C)C | -34.35
CS(=O)(=O)CC(=O)N1C[C@H]2CCC[C@@]2(COCc2ccncc2)C1.O=C(O)C(F)(F)F | -43.79

SMILES | Percent Effect [%]
COC(=O)C(C)(C)NC(=O)c1cnc(Cc2ccc(F)cc2)s1 | 74.7
O=C(COCC(=O)N(c1ccccc1)c1ccccc1)N1CCCCC1 | -158.5
COCCNC(=O)Cn1c(-c2ccc(Cl)cc2)nc(C)c(CCO)c1=O | -30.51
NC(=O)c1ccc(CN2CCC(N3CCCCC3)CC2)cc1 | -16.53
Cc1cc(C)n(CC(C)NC(=O)C2(c3ccc(F)cc3)CC2)n1 (stereo not drawn) | -52.55
CCOC(=O)c1cnn(-c2cc(Oc3ccccc3C)ncn2)c1N | -71.43
COc1ccc(Oc2nccc3occc23)cc1CN1CCCC1 | 59.92
O=C(NC1CC1)C1CNCCN1C(=O)CCOc1ccccc1 (stereo not drawn) | -111.6
CCCc1ccc(OCCNCc2ccco2)c(OC)c1.Cl | 50.1
O=C(c1ccoc1)N1CCC2(CCCN(c3ncc(F)cn3)C2)C1 (stereo not drawn) | -22.39
CN(Cc1nc2ccsc2c(=O)[nH]1)C[C@@H]1CCCN2CCCC[C@H]12 | -24.21
Cc1ccc(C)c(Oc2ccc(CNC(=O)C3CCC(=O)N3)cn2)c1 (stereo not drawn) | -45.06
O=C(O)C(F)(F)F.O=C(O)C(F)(F)F.O=C(O)C(F)(F)F.OCCN1CCC2(CC1)CC(NCc1ccccn1)c1ccccc1O2 (stereo not drawn) | 70.8
Cc1ccc(CN(c2cc(C)nc3nc(C(F)(F)F)nn23)C2CC2)cc1 | 93.63
CNC(=O)[C@@]12CCC3(CCN(S(=O)(=O)C4CC4)CC3)[C@@H]1CN(C(C)=O)C2 | -121.6
CC(C)[C@@H]1CN(C(=O)C2(c3ccccc3)CCN(C)CC2)C[C@H]1N(C)C | 83.06
CC(C)CN1CCCC2(CCN(c3ccccn3)C2)C1.O=C(O)C(F)(F)F (stereo not drawn) | 70.33
Cc1cnn(CCNCc2ccc(OCc3cscn3)cc2)c1 | -21.22
CC(=O)Nc1ccc(CNCC(O)c2ccccc2)cc1 (stereo not drawn) | 6.789
CSc1ccc(-c2nc(CN3CCC(CN)C3)c(C)o2)cc1 (stereo not drawn) | 88.32
CCN1Cc2ccccc2N(C(=O)C2CCC2)CCC1=O | -10.23

SMILES | Percent Effect [%]
Cc1nn(C)cc1-c1ccnc(N(C)Cc2noc(C(C)C)n2)n1 | -38.19
O=C(C1CCC1)N1CCC(C(=O)N2CCC(c3ccc(F)cc3)C2)CC1 (stereo not drawn) | -81.93
O=C(COc1cccc2c1CCC2=O)NCc1ccccc1Cl | -71.52
CC(C)CC(=O)NS(=O)(=O)c1ccc2c(c1)OCCCO2 | -13.67
CCn1c(C)cc(C(=O)N2CCC(Nc3ccc(C)nn3)CC2)c1C | -49.09
CCN(Cc1ccco1)C(=O)C1=NN(c2ccccc2)C(=O)CN1 | 59.42
Cc1nc2c(c(N(C)Cc3ccccc3-n3cccn3)n1)CCNCC2 | -7.146
Cn1ccnc1CN1CCC2(CC1)CN(c1ccccn1)CCO2.O=C(O)C(F)(F)F.O=C(O)C(F)(F)F | -263.3
CC1c2ccsc2CCN1Cc1cc2c(cc1O)OCO2 (stereo not drawn) | 25.38
Cc1ccc(NC(=O)N2CC[C@@H](O)C2)c(-c2nc(C3CC3)no2)c1 | -83.22
CC(CC(=O)N1CCCN(Cc2cscn2)CC1)n1cccc1 (stereo not drawn) | 4.954
CC(C)(C)OC(=O)N1CCN(S(C)(=O)=O)C2(CCCCC2)C1 | -78.85
O=C(COCC1CC1)Nc1ncccc1I | -99.18
CC(O)CNc1nc(-c2cccnc2)nc2c1CCC2 (stereo not drawn) | -47.48
Cc1ccnc(N2CCCC(c3nncn3C3CC3)C2)n1 (stereo not drawn) | -51.92
CN1Cc2cc(F)ccc2N(CC(O)C(F)(F)F)CCC1=O (stereo not drawn) | 13.79
CO[C@H]1CO[C@@]2(CCCN(C(=O)C3CC=CC3)C2)C1 | -81.44
O=C1N(Cc2ccc(F)c(F)c2)CCCC1(O)CNCC1CCCCC1 (stereo not drawn) | 73.06
O=C(c1cnn2c1OCCC2)N1CCN(C(=O)C2CCCO2)CC1 (stereo not drawn) | -54.26
CN(C)[C@@H]1CCN(c2ncccn2)[C@H]1Cc1cccnc1.O=C(O)C(F)(F)F.O=C(O)C(F)(F)F | 10.59
CN(C)CCNC(=O)c1cc2c(s1)CCN2S(C)(=O)=O | -66.69
